Shown are actives, neighbours in structure and some others; about 4.2% of the full set was active somewhere.
TRPV1 ag: HTS Assay for Compounds that Act as Agonists of the Vanilloid Receptor 1; Transient receptor potential cation channel subfamily V member 1 (Homo sapiens), Q8NER1; TRPV1-expressing cells, Fluo-8 calcium influx, agonist mode; activation, % at 8.33 µM; 0.19% of 320,000 active; in the data active means activation above about 80%; further: 0% is about no effect
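Fluo-8 calcium influx in TRPV1-expressing cells, kinetic read (ex 480/em 520 nm). Compound added and read 3 min for agonist activity, followed by capsaicin at EC20 final and 2 min further read for enhancement.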
D1 antagonist: Antagonist of Human D 1 Dopamine Receptor: qHTS; D(1A) dopamine receptor (Homo sapiens), P21728; HEK293 TREx D1 cells, calcium flux, dopamine EC80; stronger effect = lower value; activity change, negative = inhibition, % at 10 µM; 3.2% of 360,000 active; in the data active means activity change below about -30%; further: on the % scale 0 is the no-effect control and ±100 the full control effect
Target sequence (P21728 whole entry, looked up): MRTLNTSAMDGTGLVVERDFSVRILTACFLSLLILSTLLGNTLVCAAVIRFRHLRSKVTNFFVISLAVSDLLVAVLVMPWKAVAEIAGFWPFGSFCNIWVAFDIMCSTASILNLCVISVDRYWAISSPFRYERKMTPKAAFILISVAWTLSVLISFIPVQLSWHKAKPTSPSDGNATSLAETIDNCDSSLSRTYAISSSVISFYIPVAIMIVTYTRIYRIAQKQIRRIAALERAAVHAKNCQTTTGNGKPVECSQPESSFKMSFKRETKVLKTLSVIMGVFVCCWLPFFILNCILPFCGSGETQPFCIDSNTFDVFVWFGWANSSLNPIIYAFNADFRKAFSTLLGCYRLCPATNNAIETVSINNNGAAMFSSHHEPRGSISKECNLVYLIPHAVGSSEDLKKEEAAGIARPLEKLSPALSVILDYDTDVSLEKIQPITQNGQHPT
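Using tetracycline-induced force-coupled D1 Hek293 cells and a calcium dye, signals were followed for 180 s after compound, then for 180 s after EC80 dopamine, to detect inhibitors.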
TRPV1 PAM: HTS Assay for Compounds that Act as Potentiators of the Vanilloid Receptor 1. 0.02% of 320,000 active. TRPV1-expressing cells, Fluo-8 calcium influx, capsaicin EC20 potentiation. Transient receptor potential cation channel subfamily V member 1 (Homo sapiens), Q8NER1. potentiation, % at 8.33 µM; in the data active means potentiation above about 80%; further: 0% is about no effect
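Fluo-8 calcium influx in TRPV1-expressing cells, kinetic read (ex 480/em 520 nm). Compound added and read 3 min for agonist activity, followed by capsaicin at EC20 final and 2 min further read for enhancement.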
D1 ag: Allosteric Agonists of the Human D1 Dopamine Receptor: qHTS; D(1A) dopamine receptor (Homo sapiens), P21728; HEK293 T-REx D1 cells, calcium flux, agonist mode; activation, % at 2 µM; 1% of 360,000 active; AID 504660, 2011; in the data active means activation above about 30%; further: 0% is about no effect
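Inducible HEK293 T-REx D1 cells, force-coupled to calcium signalling, were plated at 4000 cells/well with tetracycline and held overnight at 30 C. After no-wash calcium dye loading, compound-evoked calcium rise over 180 s flagged agonists.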
D1 PAM: Potentiators of Human D1 Dopamine Receptor: qHTS. D(1A) dopamine receptor (Homo sapiens), P21728. potentiation, % at 10 µM. HEK293 TREx D1 cells, calcium flux, dopamine EC20 potentiation. 0.036% of 360,000 active. AID 504651, 2011; in the data active means potentiation above about 30%; further: 0% is about no effect
Active calls of the source: *; ? = inconclusive; nt = no result given.

SMILES	TRPV1 ag	D1 antagonist	TRPV1 PAM	D1 ag	D1 PAM
COc1cccc(=O)c2c(C)n(CC(=O)c3ccccc3)c(C)c12	-5.5	-32.8*	11.8	6.2	-3.8
COc1ccc(C(=O)c2sc(Nc3ccccc3)nc2C)cc1	?	-12.3	-26.1	14.9	11.1
COCCNC(=S)N1CCN(c2nc(-c3ccc(F)cc3)cs2)CC1	?	-34.2*	0.7	3.4	-16.1
O=c1[nH][nH]cc1C=Nc1ccc(Cl)cc1	20.4	-0.2	-15.2	0.4	-3.6
COc1ccc(C2=NS(=O)(=O)N(C)C(C(=O)Nc3ccc(OC(F)(F)F)cc3)=C2)cc1	nt	-37.1*	nt	4.0	-2.5
N#C/C(=C\Nc1ccccc1O)c1nc2ccccc2o1	?	-36.2*	-7.7	21.0	-7.2
c1ccc(-n2nnnc2CN2CCOCC2)cc1	-2.4	2.7	-0.5	2.7	4.1
CCOC(=O)c1ccc(NC(=O)CN(Cc2ccc(C)cc2)S(=O)(=O)c2ccc(C)cc2)cc1	nt	11.7	nt	10.3	-2.4
Cc1oc2ncn(C)c(=O)c2c1C(=O)N1CCN(c2ccccc2)CC1	nt	13.5	nt	-0.2	-2.3
O=S(=O)(Cc1cc(-c2ccccc2Cl)no1)c1ccccc1	?	-20.8	8.0	37.2*	-9.0
OC(COc1cccc2ccccc12)CN1CCCC1 (stereo not given)	1.1	-5.7	?	0.4	-13.2
O=C(COc1ccc(S(=O)(=O)NC2CCCCC2)cc1)NC1CCCCC1	6.0	-8.1	9.9	6.2	0.7
Cc1ccc2c(c1)c(=O)c1ccccc1n2CCCC(=O)Nc1ccc(C)c(C)c1	nt	-1.3	nt	1.9	-1.1
CC1CCCN(CCCOc2ccc(Cl)cc2Br)C1 (stereo not given)	-2.0	-51.7*	5.3	15.8	-4.7
C=CCn1c(COc2ccccc2F)nnc1SCC(=O)c1c[nH]c2ccccc12	4.6	-34.9*	7.6	4.7	-5.0
CC(C)CC(=O)Nc1c2c(nn1-c1cccc(Cl)c1)CS(=O)C2 (stereo not given)	8.7	-32.7*	-20.4	2.0	8.3
COCCN(CCOC)Cc1c(O)ccc2c1O/C(=C\c1ccc(C)o1)C2=O	4.1	-2.3	2.5	8.7	0.7
Cc1ccc(SCCNS(=O)(=O)c2ccc3c(c2)OCCO3)cc1	4.7	-32.8*	0.1	10.5	-8.3
O=C(Nc1cccc(C(=O)OCc2cc(=O)n3c4c(sc3n2)CCCC4)c1)c1ccccc1	nt	-6.7	nt	-0.7	1.9
N/C(=N\OC(=O)c1ccccc1)c1cccnc1	2.5	-50.3*	-1.9	2.7	2.5
CCC1Oc2ccccc2N(CC(=O)NCCCN2CCN(c3ccc(OC)cc3)CC2)C1=O (stereo not given)	2.6	-90.0*	?	5.7	-6.1
COc1ccc(OC)c(CNc2ncc(-c3ccc(F)cc3)n2C)c1	-9.1	-55.0*	-5.9	5.4	-13.1
ONC(=Nc1ccccc1)c1ccc(Cl)cc1	4.1	1.2	-7.4	0.7	8.1
O=C(NCc1ccc(Cl)cc1)c1ccc(N2CCCC2=O)cc1	26.5	-18.9	-13.0	4.0	-6.5
O=C(COC(=O)/C=C/c1ccc(OC(F)F)cc1)NCc1cccs1	28.4	2.6	-29.7	36.5*	-3.4
O=C(CCCOc1ccc(Cl)cc1)N1CCCCC1	89.9*	-5.5	-14.1	5.2	0.7
Cc1cc(OCC(=O)OCC(=O)c2ccc[nH]2)ccc1Cl	-0.2	-34.3*	-9.1	10.2	-3.5
COc1ccc(OCc2cc(C(=O)N(C)CCC3CCOCC3)no2)c(Cl)c1	25.3	-41.2*	-20.5	7.3	-8.0
Cc1ccc(C)c(NC(=O)c2nc(S(=O)(=O)Cc3ccc(F)cc3)ncc2Cl)c1	nt	-36.6*	nt	-0.3	-2.2
O=C(Nc1nc(-c2ccccn2)cs1)c1ccco1	1.8	4.9	5.0	2.1	-3.8

Assay outcomes: PubChem, National Center for Advancing Translational Sciences (NCATS)
